PI4K2A block = qHTS for small molecular inhibitors of PI4K2A; purified PI4K2A, ADP-Glo luminescence, 1 h; active compounds read low; activity change, negative = inhibition, % at 76.9 µM; AID 1346378, 2018; Phosphatidylinositol 4-kinase type 2-alpha (Homo sapiens), Q9BTU6; 420,000 tested, 0.13% active; in the data active means activity change below about -50%; inconclusive means mostly about -30% to -49%;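 further: -100% = wells without enzyme as full effect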
Target sequence (Q9BTU6 whole entry, looked up): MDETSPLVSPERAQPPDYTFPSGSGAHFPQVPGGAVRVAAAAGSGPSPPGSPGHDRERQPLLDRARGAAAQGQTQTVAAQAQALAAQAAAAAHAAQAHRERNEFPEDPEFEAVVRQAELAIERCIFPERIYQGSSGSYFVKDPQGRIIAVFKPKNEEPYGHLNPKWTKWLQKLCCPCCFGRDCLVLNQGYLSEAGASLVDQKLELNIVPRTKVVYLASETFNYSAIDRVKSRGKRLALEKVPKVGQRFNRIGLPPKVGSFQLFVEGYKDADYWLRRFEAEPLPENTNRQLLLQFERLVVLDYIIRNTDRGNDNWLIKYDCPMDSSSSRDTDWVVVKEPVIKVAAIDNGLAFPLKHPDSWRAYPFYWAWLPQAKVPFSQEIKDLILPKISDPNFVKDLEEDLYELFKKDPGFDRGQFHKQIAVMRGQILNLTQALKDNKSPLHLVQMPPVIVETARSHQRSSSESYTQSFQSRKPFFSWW
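ADP-Glo luminescence measured ADP generated by PI4K2A enzyme (4 ug/mL before mixing) with 1.2 mM PI substrate (pre-mix) and 300 microM ATP (pre-mix). Tris pH7.5 buffer with MgCl2, Triton X-100; 1 h reaction at ambient temperature.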
Six1-Eya2 inh = qHTS Assay for Inhibitors of the Six1/Eya2 Interaction; Homeobox protein SIX1 (Homo sapiens) + Protein phosphatase EYA2 (Homo sapiens), …; AlphaScreen GST-Six1/His-Eya2 binding, biochemical; active compounds read low; activity change, % (concentration not given with the values); AID 651725, 2012; 360,000 tested, 0.56% active
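Six1/Eya2 binding was read as AlphaScreen signal after compounds were pinned into GST-Six1 plus His-tagged Eya2 (5X stock 250/500 nM) in pH 8.0 Tris/NaCl/TCEP buffer, beads added, then incubated 1 h, 37 C, dark.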
pAkt inh = HTS Assay for Inhibitors of Akt Phophorylation: Primary Screen; Neuro2A IGF-stimulated pAkt S473 HTRF, 20 min; active compounds read low; 360,000 tested, 0.32% active; activity change, % for hits at 50 µM; in the data active means activity change below about -80%; inconclusive means mostly about -51% to -80%
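Single-point screen (50 µM final compound) in Neuro2A cells stimulated 20 min with 6 nM IGF at 37 deg C. After lysis, Ser473-phosphorylated Akt read by HTRF (ex 330 nm, em 615/665 nm) as the 665/615 ratio.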
CtBP-E1A blk = qHTS Assay for Inhibitors of the CtBP/E1A Interaction; CtBP / adenovirus E1A interaction (AlphaScreen); AlphaScreen GST-E1A/His-CtBP binding, 1536-well; active compounds read low; activity change, % (test concentration not listed); 340,000 tested, 0.49% active
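Steps: dispense buffer (Tris pH 8.0, NaCl 300 mM, TCEP 1 mM, BSA, Tween 20); add 5X protein mix (GST-E1A, His-CtBP, 125 nM each); pin 23 nL compound; 2 h at 37 °C, dark; add 5X beads (50 ug/mL); 1 h; read.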
PI5P4Ka inh = qHTS for Inhibitors of phosphatidylinositol 5-phosphate 4-kinase (PI5P4K). PI5P4Kalpha enzyme, ADP-Glo luminescence, 60 min; active compounds read low. 330,000 tested, 1.2% active. Phosphatidylinositol 5-phosphate 4-kinase type-2 alpha (Homo sapiens), P48426. AID 652105, 2013. max response, %; active means max response of -50% or lower; inconclusive means between -30% and -50%; inactive means -30% or higher; further: value at the top dose of about 77 µM
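Quantitative HTS of the MLSMR library against PI5P4Kalpha with substrate. ATP added last at 5 microM final; room temperature, 60 minutes. Remaining ATP depleted, ADP converted and read as luminescence.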
Active calls of the source: *; i = inactive; ? = inconclusive; . = not tested or not shown. A selection: hits, their analogues and other compounds. The true share with any hit is near 1.8%. Unless noted, no stated cut-off is given here; in the data, active means activity change below about -65%; inconclusive means mostly about -30% to -63%; inactive means weaker than that. Unless noted, on the % scale 0 is the no-effect control and ±100 the full control effect.

SMILES | PI4K2A block | Six1-Eya2 inh | pAkt inh | CtBP-E1A blk | PI5P4Ka inh
O=C(O)Cn1nnc(-c2ccc(OCc3cccc(C(F)(F)F)c3)cc2)n1 | 0 | . | . | . | .
CCCCn1c(CN2CCN(C)CC2)nc2ccccc21 | -4 | -9 | -116%* | -9 | 0
CC1=Nc2ccccc2/C1=C/c1c(N)n2c(S(=O)(=O)CC(C)C)nsc2nc1=O | 1 | -26 | i | ? | -65*
Cn1cc(Br)c(NS(=O)(=O)c2ccc(Cl)s2)n1 | -4 | 0 | i | . | 1
Cc1ccc(-c2nnc(Nc3ccc(S(N)(=O)=O)cc3)c3ccccc23)cc1S(=O)(=O)N1CCOCC1 | 3 | . | . | . | .
CSc1nc(-c2ccc(C)cc2)[nH]c1S(=O)(=O)c1ccccc1 | -12 | -15 | -106%* | -22 | -21
O=C(Nc1scc(-c2ccccc2)c1C(=O)O)c1ccccc1F | -6 | ? | i | ? | -15
CC1=C(C(=O)OC(C)C)C(c2cccnc2)C2=C(CC(C)(C)CC2=O)N1 (stereo unspecified) | 6 | 2 | i | 22 | .
O=C(N[C@@H]1CC[C@@H](CCn2cc(-c3ccccc3)nn2)O[C@@H]1CO)c1cnccn1 | 2 | 5 | i | 4 | 2
O=C1NC(=O)/C(=C\c2ccc(Br)o2)S1 | -9 | 1 | i | . | ?
Oc1c(Cl)cc(Cl)cc1C=Nc1ccc(N2CCOCC2)cc1 | 0 | 1 | i | 3 | 3
NS(=O)(=O)c1ccc(-c2ccc(C=O)o2)cc1 | -2 | 11 | i | . | -5
Cc1ccc(NC2=C(NC(=O)c3ccccc3)C(=O)c3ccccc3C2=O)cc1Cl | -20 | -66* | i | 0 | -52*
CCCn1nnnc1SCC(=O)Nc1nnc(CC)s1 | 9 | -2 | -108%* | 6 | -2
CCN1C(=O)C(CC(=O)NC2CCCCC2)N(CC)C1=O (stereo unspecified) | 1 | 1 | i | -10 | -1
Nc1nnnn1CC(=O)N/N=C/c1cc([N+](=O)[O-])ccc1O | -9 | -87* | i | -81* | -7
CCCCn1c(SCC(=O)Nc2cc(C)on2)nc2ccccc2c1=O | 1 | -12 | -105%* | 15 | .
CCSc1nnc(NC(=O)c2ccco2)s1 | 7 | 10 | -112%* | -5 | -12
Cc1ccc(S(=O)(=O)N2CCOCC2)cc1C(=O)Nc1nc(-c2ccccn2)cs1 | -3 | -85* | i | 3 | -25
O=C(N/N=C1/CC2CCC1C2)c1cc2ccccc2cc1O (stereo unspecified) | -1 | 0 | i | 1 | -56*
CC1(C)SC2C(C(=O)O)N=C(Cc3ccccc3)N2C1C(=O)O (stereo unspecified) | -6 | -81* | i | -84* | 5
Cn1c(=O)[nH]c(=O)c2c1[nH]c(=S)n2Cc1ccc(Cl)cc1 | 2 | -5 | i | . | -92*
N#CC(C#N)=C(N)/C(C#N)=C/c1ccc(O)cc1 | 3 | . | . | . | .
CCOC(=O)C1=C(C)N(Cc2ccccc2)C(=O)NC1c1ccccc1OS(=O)(=O)c1ccccc1[N+](=O)[O-] (stereo unspecified) | -1 | -12 | i | -11 | -1
COCCCNC(=S)NNC(=O)c1ccccn1 | -12 | -93* | i | -87* | 5
SMILES | PI4K2A block | Six1-Eya2 inh | pAkt inh | CtBP-E1A blk | PI5P4Ka inh
O=C(N/N=C/c1ccccc1O)C1CC(=O)N(c2ccc(F)cc2)C1 (stereo unspecified) | 0 | -70* | i | ? | 0
Cc1nn(Cc2ccc(Cl)cc2Cl)c(Cl)c1/C=C/C(=O)OCC(=O)NCC(F)(F)F | 0 | 27 | i | 19 | -1
O=C(CSc1nc2sc3c(c2c(=O)n1-c1ccccc1)CCCC3)N/N=C/c1ccc(C(=O)O)cc1 | -7 | 16 | i | 27 | -11
Oc1ccccc1/C=N/Nc1nccnc1Cl | -9 | -92* | i | -94* | .
O=C1c2cccc3cccc(c23)C(=O)N1OS(=O)(=O)c1ccc(Br)cc1 | 1 | ? | i | -1 | -2
Cc1coc2c1C(=O)C(=O)c1c-2ccc2c1CCCC2(C)C | -22 | -7 | i | -15 | -52*
CN(C=[N+](C)C)c1cccc2c1C(=O)c1ccccc1C2=O | -6 | -66* | i | -68* | -1
COc1ccc(NC(=O)CN(C)C(=O)c2cc3c(s2)CCC3)cc1 | -17 | -29 | i | -1 | -69*
CCCCCC(=O)NC(=S)NNC(=O)CC | -3 | -4 | i | 13 | .
CCOC(=O)C1=C(CSc2nc(CC)c(C)cc2C#N)OC(N)=C(C#N)C1c1ccccc1 (stereo unspecified) | 15 | -9 | i | -3 | -6
CC(C)(C)OC(=O)NCC(=O)Oc1cc2oc(=O)cc(-c3ccccc3)c2cc1Cl | 1 | 2 | i | 9 | -72*
C#CCOCCOCCOCCNc1nc(N2CCN(C(=O)CCCCCCCCCCNC(=O)[C@@H](CCSC)n3cc(CCO)nn3)CC2)nc(N2CCN(C(=O)CCCCCCCCCCNC(=O)[C@H]([C@@H](C)CC)n3cc(CCCCN=C(N)N)nn3)CC2)n1 | 2 | -13 | i | -11 | -73*
COc1cccc(NC(=O)c2ccccc2-c2nc(-c3ccc(Cl)cc3)no2)c1 | -5 | 13 | -109%* | 2 | 24
c1ccc2oc(-c3[nH]ncc3CN3CCSCC3)cc2c1 | -1 | -1 | i | -14 | -2
CCOC(=O)C(CC(=O)O)NCc1ccco1 (stereo unspecified) | 3 | 4 | i | 8 | 5
N#Cc1cccc(C(=O)OCC(=O)NC(=O)NC2CCCCC2)c1 | -2 | 1 | i | -1 | -4
O=C(O)c1cc2cc(Cl)cc(Cl)c2oc1=O | -8 | ? | i | -74* | ?
COc1ccc(C)cc1-n1nnnc1SC/C(O)=C(\C#N)c1nc2ccccc2[nH]1 | -7 | -9 | i | -17 | ?
CN(C)c1ccc(N/C=C/C(=O)C(C)(C)C)cc1 | -3 | ? | -114%* | ? | -3
COc1ccccc1Cn1c(=S)[nH]c2cc(C(=O)NCCN3CCOCC3)ccc2c1=O | 4 | 1 | i | -3 | .
CC(/C=C1\SC(=S)N(c2ccc(C(=O)O)cc2)C1=O)=C\c1ccccc1 | -6 | 22 | i | . | -57*
Cc1ccc(/C=C/C(=O)O)cc1S(=O)(=O)Nc1ccccc1C(=O)O | 2 | -3 | i | . | -53*
CC(C)COCc1ccc(O)c2ncccc12 | -3 | -79* | i | -91* | -1
